Where two headings read alike, the source gives them in different places.
Legend:
CDK16 = test system: CDK16; set-up: species or system human, MV4-11 + K-562 + COLO205 + SK-N-BE2 + OVCAR-8; settings: read-out: apparent Kd, compound concentrations: 100 nM and 1000 nM (sheet 'Samples'), n = 1
CDK2 = test system: CDK2; set-up: species or system human, MV4-11 + K-562 + COLO205 + SK-N-BE2 + OVCAR-8; settings: read-out: apparent Kd, compound concentrations: 100 nM and 1000 nM (sheet 'Samples'), n = 1
NUAK1 = test system: NUAK1; set-up: species or system human, MV4-11 + K-562 + COLO205 + SK-N-BE2 + OVCAR-8; settings: read-out: apparent Kd, compound concentrations: 100 nM and 1000 nM (sheet 'Samples'), n = 1
NUAK2 = test system: NUAK2; set-up: species or system human, MV4-11 + K-562 + COLO205 + SK-N-BE2 + OVCAR-8; settings: read-out: apparent Kd; compound concentrations: 100 nM and 1000 nM (sheet 'Samples'), CATDS: 0.14838950263404099; n = 1
STK3 = test system: STK3; set-up: species or system human, MV4-11 + K-562 + COLO205 + SK-N-BE2 + OVCAR-8; settings: read-out: apparent Kd; compound concentrations: 100 nM and 1000 nM (sheet 'Samples'), CATDS: 0.13207546439769999; n = 1
STK4 = test system: STK4; set-up: species or system human, MV4-11 + K-562 + COLO205 + SK-N-BE2 + OVCAR-8; settings: read-out: apparent Kd; compound concentrations: 100 nM and 1000 nM (sheet 'Samples'), CATDS: 0.136772712102746; n = 1
CDK6 = test system: CDK6; set-up: species or system human, MV4-11 + K-562 + COLO205 + SK-N-BE2 + OVCAR-8; settings: read-out: apparent Kd; compound concentrations: 100 nM and 1000 nM (sheet 'Samples'), CATDS: 0.29293356798223702; n = 1
CSNK2A2 = test system: CSNK2A2; set-up: species or system human, MV4-11 + K-562 + COLO205 + SK-N-BE2 + OVCAR-8; settings: read-out: apparent Kd; compound concentrations: 100 nM and 1000 nM (sheet 'Samples'), CATDS: 0.29769898154006003; n = 1
CDK4 = test system: CDK4; set-up: species or system human, MV4-11 + K-562 + COLO205 + SK-N-BE2 + OVCAR-8; settings: read-out: apparent Kd; compound concentrations: 100 nM and 1000 nM (sheet 'Samples'), CATDS: 3.5176707262462401E-2; n = 1
CDK9 = test system: CDK9; set-up: species or system human, MV4-11 + K-562 + COLO205 + SK-N-BE2 + OVCAR-8; settings: read-out: apparent Kd; compound concentrations: 100 nM and 1000 nM (sheet 'Samples'), CATDS: 6.6122234274616706E-2; n = 1
CDKL5 = test system: CDKL5; set-up: species or system human, MV4-11 + K-562 + COLO205 + SK-N-BE2 + OVCAR-8; settings: read-out: apparent Kd; compound concentrations: 100 nM and 1000 nM (sheet 'Samples'), CATDS: 0.306088725314409; n = 1
CLK1 = test system: CLK1; set-up: species or system human, MV4-11 + K-562 + COLO205 + SK-N-BE2 + OVCAR-8; settings: read-out: apparent Kd; compound concentrations: 100 nM and 1000 nM (sheet 'Samples'), CATDS: 0.131869322388253; n = 1
CLK4 = test system: CLK4; set-up: species or system human, MV4-11 + K-562 + COLO205 + SK-N-BE2 + OVCAR-8; settings: read-out: apparent Kd; compound concentrations: 100 nM and 1000 nM (sheet 'Samples'), CATDS: 7.3732839889054297E-2; n = 1
CSNK1D = test system: CSNK1D; set-up: species or system human, MV4-11 + K-562 + COLO205 + SK-N-BE2 + OVCAR-8; settings: read-out: apparent Kd; compound concentrations: 100 nM and 1000 nM (sheet 'Samples'), CATDS: 3.5838047250471398E-2; n = 1
CSNK1E = test system: CSNK1E; set-up: species or system human, MV4-11 + K-562 + COLO205 + SK-N-BE2 + OVCAR-8; settings: read-out: apparent Kd; compound concentrations: 100 nM and 1000 nM (sheet 'Samples'), CATDS: 3.1149336029707601E-2; n = 1
DYRK1A = test system: DYRK1A; set-up: species or system human, MV4-11 + K-562 + COLO205 + SK-N-BE2 + OVCAR-8; settings: read-out: apparent Kd; compound concentrations: 100 nM and 1000 nM (sheet 'Samples'), CATDS: 4.1731549571109597E-2; n = 1
FLT3 = test system: FLT3; set-up: species or system human, MV4-11 + K-562 + COLO205 + SK-N-BE2 + OVCAR-8; settings: read-out: apparent Kd; compound concentrations: 100 nM and 1000 nM (sheet 'Samples'), CATDS: 6.99540125282513E-2; n = 1
GSK3A = test system: GSK3A; set-up: species or system human, MV4-11 + K-562 + COLO205 + SK-N-BE2 + OVCAR-8; settings: read-out: apparent Kd, compound concentrations: 100 nM and 1000 nM (sheet 'Samples'), n = 1
GSK3B = test system: GSK3B; set-up: species or system human, MV4-11 + K-562 + COLO205 + SK-N-BE2 + OVCAR-8; settings: read-out: apparent Kd, compound concentrations: 100 nM and 1000 nM (sheet 'Samples'), n = 1
ICK = test system: ICK; set-up: species or system human, MV4-11 + K-562 + COLO205 + SK-N-BE2 + OVCAR-8; settings: read-out: apparent Kd; compound concentrations: 100 nM and 1000 nM (sheet 'Samples'), CATDS: 8.4231126757800603E-2; n = 1
NEK9 = test system: NEK9; set-up: species or system human, MV4-11 + K-562 + COLO205 + SK-N-BE2 + OVCAR-8; settings: read-out: apparent Kd; compound concentrations: 100 nM and 1000 nM (sheet 'Samples'), CATDS: 3.4709334986352897E-2; n = 1
NNT = test system: NNT; set-up: species or system human, MV4-11 + K-562 + COLO205 + SK-N-BE2 + OVCAR-8; settings: read-out: apparent Kd; compound concentrations: 100 nM and 1000 nM (sheet 'Samples'), CATDS: 3.3051747730414797E-2; n = 1
Q6ZSR9 = Q6ZSR9 (human, UniProt Q6ZSR9); set-up: species or system MV4-11 + K-562 + COLO205 + SK-N-BE2 + OVCAR-8; settings: read-out: apparent Kd; compound concentrations: 100 nM and 1000 nM (sheet 'Samples'), CATDS: 7.3176607259513596E-2; n = 1
RIOK2 = test system: RIOK2; set-up: species or system human, MV4-11 + K-562 + COLO205 + SK-N-BE2 + OVCAR-8; settings: read-out: apparent Kd; compound concentrations: 100 nM and 1000 nM (sheet 'Samples'), CATDS: 3.29501520790835E-2; n = 1
TGFBR2 = test system: TGFBR2; set-up: species or system human, MV4-11 + K-562 + COLO205 + SK-N-BE2 + OVCAR-8; settings: read-out: apparent Kd; compound concentrations: 100 nM and 1000 nM (sheet 'Samples'), CATDS: 8.2747157817186001E-2; n = 1
CDC42 = test system: CDC42; set-up: species or system human, MV4-11 + K-562 + COLO205 + SK-N-BE2 + OVCAR-8; settings: read-out: apparent Kd; compound concentrations: 100 nM and 1000 nM (sheet 'Samples'), CATDS: 0.203680819174512; n = 1

Sequence of Q6ZSR9 (Q6ZSR9 whole entry, looked up): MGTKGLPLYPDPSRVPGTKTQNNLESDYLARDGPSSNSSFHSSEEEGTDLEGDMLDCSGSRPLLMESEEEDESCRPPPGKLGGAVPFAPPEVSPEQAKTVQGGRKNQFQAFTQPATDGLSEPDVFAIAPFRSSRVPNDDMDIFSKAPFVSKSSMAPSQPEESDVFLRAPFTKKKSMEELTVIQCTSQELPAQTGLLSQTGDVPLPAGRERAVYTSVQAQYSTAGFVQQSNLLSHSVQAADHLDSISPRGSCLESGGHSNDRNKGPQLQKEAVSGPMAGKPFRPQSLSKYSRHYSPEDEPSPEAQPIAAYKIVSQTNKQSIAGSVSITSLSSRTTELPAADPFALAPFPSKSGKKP

SMILES: CC(C)=Cc1cccc2c1/C(=N/Nc1ccc(S(N)(=O)=O)cc1)C(=O)N2 [GW396574X]
- potency estimated from few doses (CDK16; CATDS: 0.172165115049177): 778 nM
- potency estimated from few doses (CDK2; CATDS: 0.26435202316191703): 366 nM
- potency estimated from few doses (NUAK1; CATDS: 0.20890182477098199): 539 nM
- potency estimated from few doses (NUAK2): 1080 nM
- potency estimated from few doses (STK3): 1470 nM
- potency estimated from few doses (STK4): 1330 nM

SMILES: Cl.NS(=O)(=O)c1ccc(N/N=C2\C(=O)Nc3cccc(CCc4ccncc4)c32)cc1 [GW352430A]
- potency estimated from few doses (CDK2; CATDS: 0.44900253923849898): 936 nM
- potency estimated from few doses (CDK6): 2160 nM
- potency estimated from few doses (CSNK2A2): 2070 nM

SMILES: COc1cccc(Nc2nccc(-c3cnn4ncccc34)n2)c1 [GW810576X]
- potency estimated from few doses (CDK16; CATDS: 3.1157097879833801E-2): 2230 nM
- potency estimated from few doses (CDK2; CATDS: 3.2251458753321499E-2): 1800 nM
- potency estimated from few doses (CDK4): 1130 nM
- potency estimated from few doses (CDK9): 119 nM
- potency estimated from few doses (CDKL5): 8.45 nM
- potency estimated from few doses (CLK1): 29.2 nM
- potency estimated from few doses (CLK4): 90.9 nM
- potency estimated from few doses (CSNK1D): 1030 nM
- potency estimated from few doses (CSNK1E): 2230 nM
- potency estimated from few doses (DYRK1A): 529 nM
- potency estimated from few doses (FLT3): 103 nM
- potency estimated from few doses (GSK3A; CATDS: 0.103253823443788): 45 nM
- potency estimated from few doses (GSK3B; CATDS: 9.7411606637186801E-2): 50.3 nM
- potency estimated from few doses (ICK): 67.5 nM
- potency estimated from few doses (NEK9): 1210 nM
- potency estimated from few doses (NNT): 1570 nM
- potency estimated from few doses (NUAK1; CATDS: 4.2227707983222298E-2): 505 nM
- potency estimated from few doses (Q6ZSR9): 92.6 nM
- potency estimated from few doses (RIOK2): 1590 nM
- potency estimated from few doses (TGFBR2): 70.2 nM

SMILES: Cn1cc(C2=C(c3cccc(N)c3)C(=O)NC2=O)c2ccccc21 [RO0317471-000]
- potency estimated from few doses (CDC42): 1200 nM
- potency estimated from few doses (GSK3A; CATDS: 0.53179335167556496): 23.5 nM
- potency estimated from few doses (GSK3B; CATDS: 0.45250345973029299): 32.2 nM
